Records with an inconclusive call do not appear. Where a call stands in place of a potency, no number is given. Active and inactive are the calls of the source. Calls follow the shape of the full dose curve.
test: qHTS assay for small molecules that induce genotoxicity in human embryonic kidney cells expressing luciferase-tagged ATAD5 - cell viability (AID 651634); conditions: HEK293T ATAD5-luc cells viability, CellTiter-Fluor, 15.5 h; series mostly up to 83.3 µM; also: nearly all actives have a fitted effect of over 25% in size
Excerpt: National Center for Advancing Translational Sciences [NCATS]
NIH Chemical Genomics Center [NCGC]
U.S. Environmental Protection Agency [EPA]
National Institutes of Environmental Health Sciences [NIEHS]
National Toxicology Program [NTP]
U.S. Food and Drug Administration [FDA]
Enhanced Level of Genome Instability Gene 1 (ELG1; human ATAD5) protein levels increase in response to various types of DNA damage. Using a luciferase reporter-gene tagged with ElG1, a cell-based assay [developed by Kyungjae Myung, NHGRI, NIH] was used to measure the induction of ATAD5 in human embryonic kidney cells (HEK293T). So, increase in luciferase activity can be used to identify the compounds that cause genetic stress. In addition to genotoxicity, these cells were also used to test for cytotoxicity by measuring the protease activity within live cells.
Tox21 Assay Protocol Summary:
For cytotoxicity screening, 2,000 cells in 5 uL/well were dispensed into white, solid-bottom 1536-well plates using a Multidrop Combi (Thermo Scientific) dispenser. Following transfer of 23 nL compound or DMSO vehicle by a pin tool, the plates were incubated 15.5 hr at 37C and 5% CO2. 1 ul CellTiter-Fluor reagent (Promega, Madison, WI) was then added to each plate and following 30 min incubation at 37C, fluorescence intensity was quantified on a ViewLux CCD-based plate reader.
Potency is read from the fitted curve at half-maximal effect.

| Structure (SMILES) | Potency |
| --- | --- |
| N[C@H](CCC(=O)O)C(=O)O | inactive |
| OCCO[C@@H]1[C@@H](O)[C@H](O)[C@@H](CO)O[C@@H]1O | inactive |
| COc1ccc2c(c1)OC(C)(C)C(c1ccccc1)C2c1ccc(OCCN2CCCC2)cc1 (stereo not given) | 26.6 µM (active) |
| CC[C@@H](C(=O)O)[C@@H]1O[C@@H]([C@@H](C)[C@H](O)[C@H](C)C(=O)[C@H](CC)[C@H]2O[C@]3(C=C[C@@H](O)[C@]4(CC[C@@](C)([C@H]5CC[C@](O)(CC)[C@H](C)O5)O4)O3)[C@H](C)C[C@@H]2C)[C@@H](C)C[C@@H]1C | 1.88 µM (active) |
| CCOC(=O)CN[C@@H](C(=O)N1CC[C@H]1C(=O)NCc1ccc(/C(N)=N/O)cc1)C1CCCCC1 | inactive |
| CCC(=O)OCC(=O)[C@@]1(OC(=O)CC)[C@H](C)C[C@H]2[C@H]3[C@H]([C@@H](O)C[C@@]21C)[C@@]1(C)C=CC(=O)C=C1C[C@H]3Cl | inactive |
| CCN(CC)CCOCCOC(=O)C(CC)(CC)c1ccccc1 | inactive |
| Cc1cccc(Nc2ncccc2C(=O)O)c1C | inactive |
| CC[C@H](CC[C@@H](C)[C@H]1CC[C@H]2[C@@H]3CC=C4C[C@@H](O)CC[C@]4(C)[C@H]3CC[C@]12C)C(C)C | inactive |
| CC(CN1c2ccccc2Sc2cccnc21)N(C)C (stereo not given) | inactive |
| CC(=O)OC[C@H]1O[C@@H](O[C@H]2[C@H](O)[C@@H](OC(=O)c3ccccc3C(=O)O)[C@H](O)O[C@@H]2COC(C)=O)[C@H](O)[C@@H](OC(=O)c2ccccc2C(=O)O)[C@@H]1O | inactive |
| NCCC[C@H](N)C(=O)O | inactive |
| C=CCOc1ccc(CC(=O)O)cc1Cl | inactive |
| CCOC(=O)[C@H](CCc1ccccc1)N[C@H]1CCCN2CCC[C@@H](C(=O)O)N2C1=O | inactive |
| CC(Oc1ccccc1)C(=O)N[C@@H]1C(=O)N2[C@@H]1SC(C)(C)[C@@H]2C(=O)O (stereo not given in full) | inactive |
| CCOc1ccc(N=Nc2ccc(N)cc2N)cc1 | 2.37 µM (active) |
| O=C1NCCN1c1ncc([N+](=O)[O-])s1 | inactive |
| NC(=O)OC[C@@H]1[C@H](NC(=O)/C(=N\OCC(=O)O)c2csc(N)n2)C(=O)N1S(=O)(=O)O | inactive |
| CC(=O)O[C@H]1C[C@@H]2CC[C@@H]3[C@H](CC[C@@]4(C)[C@H]3C[C@H](N3CC[N+](C)(C)CC3)[C@@H]4OC(C)=O)[C@@]2(C)C[C@@H]1N1CC[N+](C)(C)CC1 | inactive |
| O=C(NCCNCC(O)COc1ccc(O)cc1)N1CCOCC1 (stereo not given) | inactive |

| Structure (SMILES) | Potency |
| --- | --- |
| C[C@]12CC[C@@H]3c4ccc(OC(=O)c5ccccc5)cc4CC[C@H]3[C@@H]1CC[C@@H]2O | inactive |
| CCC(=O)NS(=O)(=O)c1ccc(-c2c(-c3ccccc3)noc2C)cc1 | inactive |
| CCCCCCCCCCCCCCCCCCCCCC(=O)Nc1ccn([C@@H]2O[C@H](CO)[C@@H](O)[C@@H]2O)c(=O)n1 | inactive |
| CN1c2c(nc(N)[nH]c2=O)NCC1CNc1ccc(C(=O)NC(CCC(=O)O)C(=O)O)cc1 (stereo not given) | inactive |
| C=C1/C(=C\C=C2/CCC[C@]3(C)[C@@H]([C@H](C)OCCC(C)(C)O)CC[C@@H]23)C[C@@H](O)C[C@@H]1O | inactive |
| COc1ccc(CCNC[C@H](O)c2ccc(O)cc2)cc1OC | inactive |
| CC(=O)O[C@H]1CC[C@@]2(C)C(=CC[C@@H]3[C@@H]2CC[C@]2(C)C(c4cccnc4)=CC[C@@H]32)C1 | inactive |
| N#Cc1ccc2c(c1)N(CCCN1CCC(O)CC1)c1ccccc1S2 | inactive |
| Nc1ncnc2c1ncn2CCOCP(=O)(O)O | inactive |
| NCc1ccccc1CC(=O)N[C@@H]1C(=O)N2C(C(=O)O)=C(CSc3nnnn3CC(=O)O)CS[C@H]12 | inactive |
| CC(C)(C)NCC(O)c1ccc(O)c(CO)n1 (stereo not given) | inactive |
| CCCC1C(=O)N2C(N(C)C)=Nc3ccc(C)cc3N2C1=O (stereo not given) | inactive |
| CO/N=C(\C(=O)N[C@@H]1C(=O)N2C(C(=O)O)=C(CSC(=O)c3ccco3)CS[C@H]12)c1csc(N)n1 | inactive |
| O=C(Nc1ccc(/C=C/c2ccc(NC(=O)c3cc(S(=O)(=O)O)c4cccnc4c3O)cc2S(=O)(=O)O)c(S(=O)(=O)O)c1)c1cc(S(=O)(=O)O)c2cccnc2c1O | inactive |
| C=CC1=C(C)C2=CC3=NC(=C(CC(=O)[O-])C4=NC(=C(C)C4=C([O-])[O-])C=c4[n-]c(c(C)c4CC)=CC1=N2)C(CCC(=O)[O-])C3C.[Cu+2].[Na+].[Na+].[Na+] (stereo not given) | 23.7 µM (active) |
| CCOC(=O)C1=C(COCCN)NC(C)=C(C(=O)OC)C1c1ccccc1Cl (stereo not given) | inactive |
| Cc1cc(-c2ccc(N=Nc3c(S(=O)(=O)O)cc4cc(S(=O)(=O)O)cc(N)c4c3O)c(C)c2)ccc1N=Nc1c(S(=O)(=O)O)cc2cc(S(=O)(=O)O)cc(N)c2c1O | 26.6 µM (active) |
| CCN1C(=O)NC(c2ccccc2)C1=O (stereo not given) | inactive |
| CS(=O)(=O)OCCCNCCCOS(C)(=O)=O | inactive |
| S=C1SCN(Cc2ccccc2)CN1Cc1ccccc1 | inactive |
